Test results from PubChem BioAssay (NCATS).
Inconclusive results are not listed. Where a call stands in place of a potency, no number is given. Activity calls are given as the source filed them. The call rests on the fitted dose curve; in most records, active means well fitted activation curve with a large enough effect; inconclusive means small, poorly fitted or top-dose-only effect; inactive means flat fitted curve, though single readings scatter.

Assay: Primary redox qHTS assay for identification of artifact compounds. (AID 1845223)
Settings: Amplex Red/HRP redox cycling with DTT, fluorescence; series mostly up to 53.8 µM
In short: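 Amplex Red (25 uM) and HRP (250 mU/mL) in HBSS, with compounds for 15 min, then 250 uM DTT for 30 min, room temperature, dark. Fluorescence 525/598 nm read; normalized to DMSO and 10 uM DA3003; Hill fit.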
In the case of `CC1(C)C(=O)CCC2(C)C1C(O)C=C1COC(=O)C12O` (stereo not drawn), the Potency is reported as “inactive”. In the case of `Cn1c2ccc(NC(=O)c3ccccc3)cc2c(=O)n2nc(C(=O)O)cc12`, the Potency is reported as “inactive”. In the case of `C=Cc1ccc(O[C@@H]2O[C@H](CO[C@@H]3O[C@@H](C)[C@H](O)[C@@H](O)[C@H]3O)[C@@H](O)[C@H](O)[C@H]2O)cc1`, the Potency is reported as “inactive”.
